Drawing on PubChem BioAssay, this text covers composite z-score and z-score for 13 compounds.

Activity calls are given as the source filed them.

A short description of experiment [1]: binders of probe aFSTL3 on microarray, primary screen, stem cell growth factor project, biochemical, small-molecule microarray, fluorescence 635/667 (AID 1064).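 Note: measures binding of the biotinylated anti-FSTL3 antibody to printed compounds.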 To be noted: higher = more signal.
Experiment [2] is described as follows: binders from COS7 lysate, DM2A8 probe, primary screen, torsin A project, cell lysate, small-molecule microarray, fluorescence 635/667 (AID 1065). The following applies: higher = more signal, COS7 lysate expressing mutant human TOR1A.
Experiment [3] is described as follows: binders of probe aFGF2 on microarray, primary screen, stem cell growth factor project, biochemical, small-molecule microarray, fluorescence 635/667 (AID 1067).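 Note: measures binding of biotinylated aFGF2 protein to printed compounds on slides; z-score merges feature fluorescence and signal-to-noise across triplicate slides.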 To be noted: higher = more signal.
A short description of experiment [4]: binders of probe aFGF10 on microarray, primary screen, stem cell growth factor project, biochemical, small-molecule microarray, fluorescence 635/667 (AID 1071).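 Note: score merges 667 nm spot intensity and signal to noise from triplicate slides.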 To be noted: higher = more signal.
Experiment [5] deals with Neurogenic locus notch homolog protein 2 (Homo sapiens) (UniProt Q04721). Nature of the experiment: Notch2 binders on small-molecule microarrays, primary screen, biochemical, small-molecule microarray, 635 nm fluorescence, stem cell growth factors (AID 1073). To be noted: Notch2 binding, higher = more signal.
Chain of Neurogenic locus notch homolog protein 2 (Homo sapiens) (Q04721 whole entry, looked up, canonical isoform): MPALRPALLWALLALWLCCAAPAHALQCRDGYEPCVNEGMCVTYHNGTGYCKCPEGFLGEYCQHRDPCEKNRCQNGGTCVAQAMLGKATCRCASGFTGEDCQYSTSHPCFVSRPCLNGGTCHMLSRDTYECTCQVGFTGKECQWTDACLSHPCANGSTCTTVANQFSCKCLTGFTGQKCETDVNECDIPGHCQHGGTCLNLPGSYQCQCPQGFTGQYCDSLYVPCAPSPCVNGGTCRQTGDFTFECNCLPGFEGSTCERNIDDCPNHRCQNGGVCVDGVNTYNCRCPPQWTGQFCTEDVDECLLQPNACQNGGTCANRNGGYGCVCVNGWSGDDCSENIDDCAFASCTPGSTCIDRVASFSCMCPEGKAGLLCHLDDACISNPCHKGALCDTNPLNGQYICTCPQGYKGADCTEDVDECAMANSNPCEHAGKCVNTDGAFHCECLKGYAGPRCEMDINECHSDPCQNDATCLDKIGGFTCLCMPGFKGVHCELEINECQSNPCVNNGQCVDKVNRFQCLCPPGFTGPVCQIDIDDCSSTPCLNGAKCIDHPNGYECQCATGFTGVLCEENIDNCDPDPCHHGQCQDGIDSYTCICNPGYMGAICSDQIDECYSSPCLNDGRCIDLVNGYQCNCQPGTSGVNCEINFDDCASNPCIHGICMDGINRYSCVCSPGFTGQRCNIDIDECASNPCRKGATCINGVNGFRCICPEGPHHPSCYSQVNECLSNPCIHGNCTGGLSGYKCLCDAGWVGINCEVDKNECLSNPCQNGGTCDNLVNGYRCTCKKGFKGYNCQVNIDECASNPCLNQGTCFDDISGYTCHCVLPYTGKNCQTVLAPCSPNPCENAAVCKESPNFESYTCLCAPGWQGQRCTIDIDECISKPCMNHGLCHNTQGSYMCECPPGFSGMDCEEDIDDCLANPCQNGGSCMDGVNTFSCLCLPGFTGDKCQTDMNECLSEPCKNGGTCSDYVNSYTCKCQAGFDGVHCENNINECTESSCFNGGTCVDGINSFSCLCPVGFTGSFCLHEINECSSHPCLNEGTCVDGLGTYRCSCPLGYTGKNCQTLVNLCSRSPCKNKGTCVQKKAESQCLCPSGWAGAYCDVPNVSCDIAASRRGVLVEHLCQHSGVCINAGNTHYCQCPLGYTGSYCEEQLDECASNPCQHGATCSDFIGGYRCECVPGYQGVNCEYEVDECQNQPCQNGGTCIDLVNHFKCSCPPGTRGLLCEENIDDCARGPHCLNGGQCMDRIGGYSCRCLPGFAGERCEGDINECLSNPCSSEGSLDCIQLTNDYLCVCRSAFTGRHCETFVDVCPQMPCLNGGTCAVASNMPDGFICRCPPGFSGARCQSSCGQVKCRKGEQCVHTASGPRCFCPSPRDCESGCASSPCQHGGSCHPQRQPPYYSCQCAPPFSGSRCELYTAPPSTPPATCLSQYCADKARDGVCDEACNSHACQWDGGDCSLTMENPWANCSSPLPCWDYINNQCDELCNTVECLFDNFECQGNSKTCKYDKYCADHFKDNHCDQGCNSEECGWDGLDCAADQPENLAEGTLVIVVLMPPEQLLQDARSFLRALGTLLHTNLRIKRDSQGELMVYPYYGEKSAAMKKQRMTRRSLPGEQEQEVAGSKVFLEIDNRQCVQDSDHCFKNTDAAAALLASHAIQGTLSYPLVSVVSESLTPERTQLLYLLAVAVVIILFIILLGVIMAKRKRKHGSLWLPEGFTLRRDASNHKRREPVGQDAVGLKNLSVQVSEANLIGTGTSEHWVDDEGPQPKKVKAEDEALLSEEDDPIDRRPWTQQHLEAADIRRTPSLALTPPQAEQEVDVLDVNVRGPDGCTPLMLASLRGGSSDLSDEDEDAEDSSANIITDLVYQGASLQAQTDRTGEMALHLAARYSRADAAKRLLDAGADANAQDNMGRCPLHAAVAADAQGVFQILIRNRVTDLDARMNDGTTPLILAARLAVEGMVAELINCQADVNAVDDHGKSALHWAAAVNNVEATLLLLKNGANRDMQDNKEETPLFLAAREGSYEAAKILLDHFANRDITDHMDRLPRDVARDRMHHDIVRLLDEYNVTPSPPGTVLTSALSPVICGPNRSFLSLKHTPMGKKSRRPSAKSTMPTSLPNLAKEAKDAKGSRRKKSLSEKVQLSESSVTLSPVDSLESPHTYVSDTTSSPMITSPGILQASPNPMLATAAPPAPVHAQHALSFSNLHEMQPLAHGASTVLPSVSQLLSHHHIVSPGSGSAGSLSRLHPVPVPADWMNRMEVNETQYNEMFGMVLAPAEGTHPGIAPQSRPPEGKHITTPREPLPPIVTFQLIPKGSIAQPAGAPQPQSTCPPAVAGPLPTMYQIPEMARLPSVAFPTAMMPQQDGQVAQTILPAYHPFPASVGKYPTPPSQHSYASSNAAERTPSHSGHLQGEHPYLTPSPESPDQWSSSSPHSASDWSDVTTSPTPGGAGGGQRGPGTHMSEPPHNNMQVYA
Experiment [6] deals with Pro-neuregulin-1, membrane-bound isoform (Homo sapiens) (UniProt Q02297). Nature of the experiment: NRG1 binders on small-molecule microarrays, primary screen, psychiatric disease protein project, biochemical, small-molecule microarray, fluorescence 635/667 (AID 1075).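 Note: score combines 667 nm spot fluorescence with signal to noise.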 The following applies: NRG1 binding, 635 nm fluorescence, higher = more signal.
Chain of Pro-neuregulin-1, membrane-bound isoform (Homo sapiens) (Q02297 whole entry, looked up, the tested form may be a part, canonical isoform): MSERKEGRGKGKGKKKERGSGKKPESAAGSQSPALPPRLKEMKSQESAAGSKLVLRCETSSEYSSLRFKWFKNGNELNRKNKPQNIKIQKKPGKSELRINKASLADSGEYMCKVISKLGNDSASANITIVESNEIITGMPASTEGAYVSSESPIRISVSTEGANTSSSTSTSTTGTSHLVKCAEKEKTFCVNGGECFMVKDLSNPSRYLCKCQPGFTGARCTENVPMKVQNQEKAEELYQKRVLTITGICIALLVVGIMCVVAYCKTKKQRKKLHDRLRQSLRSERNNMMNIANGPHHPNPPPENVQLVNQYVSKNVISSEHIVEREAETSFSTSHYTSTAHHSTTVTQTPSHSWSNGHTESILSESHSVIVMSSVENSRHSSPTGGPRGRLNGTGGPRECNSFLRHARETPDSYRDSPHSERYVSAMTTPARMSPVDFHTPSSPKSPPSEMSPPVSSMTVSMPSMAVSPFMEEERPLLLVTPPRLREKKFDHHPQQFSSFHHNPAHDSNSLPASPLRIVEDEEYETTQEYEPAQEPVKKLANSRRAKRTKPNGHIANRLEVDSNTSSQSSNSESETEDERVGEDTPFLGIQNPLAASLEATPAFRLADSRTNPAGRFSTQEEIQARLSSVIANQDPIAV
The test system of experiment [7] is Neuregulin-1 EGF-like domain. The experiment can be described thus: binders of neuregulin-1 EGF-like domain, primary screen, biochemical, small-molecule microarray, 635 nm fluorescence (AID 1081).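 Note: binding of the protein to compounds printed on small-molecule microarray slides.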 The following applies: small-molecule microarray binding, higher = more signal.
Experiment [8] is described as follows: FRG1 promoter luciferase signal modulators, primary screen, FRG1 inhibition for FSHD, cell-based, C2C12 myotubes, firefly/Renilla luciferase, luminescence (AID 1084). The following applies: higher = more signal, called active from +8 up or from −8 down.
A short description of experiment [9]: binders of probe aFST on microarray, primary screen, stem cell growth factor project, biochemical, small-molecule microarray, fluorescence 635/667 (AID 1086).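 Note: score merges 667 nm fluorescence with signal-to-noise of each printed compound spot.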 To be noted: higher = more signal.
The nature of experiment [10]: binders of probe aHhip on microarray, primary screen, stem cell growth factor project, biochemical, small-molecule microarray, fluorescence 635/667 (AID 1087).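 Note: score merges spot fluorescence at 667nm with spot signal to noise ratio.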 To be noted: higher = more signal.

Consider `CCOC(=O)C[C@H]1[C@H](OC(=O)c2ccc(C(=O)c3ccccc3)cc2)[C@@H](NC(=O)Cc2ccc(OC)cc2)c2cc(OCCCO)ccc2N1C(=O)c1ccc2ccccc2n1`, for which the composite z-score is -0.537 in experiment [1]; 0.0267 in experiment [2]; -0.0887 in experiment [3]; 0.371 in experiment [4]; 0.298 in [5]; 0.843 in experiment [6]. The composite z-score in experiment [7] was 0.325; in experiment [9] it was 0.612; in [10], -0.0994. Moreover, the z-score in experiment [8] was -2.62 (inactive).
With `COC(=O)C(CC#Cc1ccc2c(c1)[C@]1(C(=O)N2)[C@H](c2ccccc2OCCO)N2[C@H](c3ccccc3)[C@H](c3ccccc3)OC(=O)[C@H]2[C@@H]1C(N)=O)C(=O)OC`, the composite z-score came to 1.88 in experiment [1]; 0.726 in [2]; 0.255 in experiment [3]; 0.774 in experiment [4]; 0.806 in experiment [5]; 1.69 in experiment [6]. Moreover, the composite z-score in [7] was 1.32; in experiment [9], 1.84; in experiment [10], 0.087. In addition, the z-score in [8] was -1.84 (inactive).
In the case of `CCCC=C(CCC)[C@@H](NC(=O)OCC(C)C)c1ccccc1`, the composite z-score is 1.28 in [1]; -0.122 in experiment [2]; 0.685 in experiment [3]; 0.444 in experiment [4]; 1.33 in experiment [5]; -0.111 in [6]. In addition, the figures for the composite z-score in experiment [7], in experiment [9] and in [10] were 0.762, 2.06 and 0.152, respectively. The z-score in experiment [8] is 2.06 (inactive).
`O=C(NC1CC1)[C@@H]1c2ccccc2C(=O)N(Cc2cc(F)cc(C(F)(F)F)c2)[C@H]1c1ccc(CO)cc1`: the composite z-score in experiment [1] was 0.388; in [2], 0.195; in [3], -0.172; in [4], 0.327; in experiment [5] it was -0.697; in experiment [6], -0.13. Further, the composite z-score is 1.04 in experiment [7], 0.254 in experiment [9] and -0.194 in experiment [10]. Also, in experiment [8], the z-score is -0.594 (inactive).
Take `O=C1[C@H]2C=C(I)[C@H](C[C@@H]2OCCCCO)[C@@]12CO2`: the composite z-score in experiment [1] was -0.0695; in experiment [2], 2.01; in [3], 0.209; in experiment [4] it was -0.484; in experiment [5], -0.542; in experiment [6], -0.456. Besides, the composite z-score in experiment [7] was 0.576; in experiment [9], -0.174; in experiment [10], 0.162. In addition, in experiment [8], the z-score is 0.988 (inactive).
In the case of `COc1cc(CO)cc(I)c1O[C@H]1C=C(C(=O)NCCO)C[C@@H](NC[C@@H]2CCCO2)[C@@H]1O`, the composite z-score was -0.281 in experiment [1]; 0.445 in experiment [2]; -0.085 in experiment [3]; 0.674 in experiment [4]; 0.041 in [5]; 0.625 in experiment [6]. Moreover, the composite z-score in [7] is 1.09; in [9] it was 0.59; in experiment [10] it was -0.169. For the same compound, the z-score in [8] is -0.225 (inactive).
In the case of `COc1ccc(C(=O)Nc2cccc(CN3C(=O)[C@]4(O[C@H](CCn5cc(CCO)nn5)[C@@H]([Si](C)(C)c5ccc(OC)cc5)[C@@H]4C)c4ccccc43)c2)cc1`, the composite z-score in [1] is 0.287; in experiment [2], -0.161; in experiment [3], -0.116; in experiment [4] it was -0.13; in experiment [5], 0.91; in [6] it was 0.654. Also, the composite z-score in experiment [7] was 1.04; in experiment [9], 0.372; in experiment [10], -0.137. For the same compound, the z-score in experiment [8] is -2.91 (inactive).
Regarding `CC(C)[Si](C#C[Si](C(C)C)(C(C)C)C(C)C)(O[C@H](C)c1cn(Cc2ccccc2)nn1)C(C)C`, the composite z-score is -0.169 in [1]; 0.209 in experiment [2]; -0.106 in experiment [3]; 0.422 in experiment [4]; 0.795 in experiment [5]; 0.566 in experiment [6]. The values for the composite z-score in experiment [7], in experiment [9] and in experiment [10] were 0.938, 0.372 and -0.337, respectively. Further, the z-score in experiment [8] was -1.66 (inactive).
With `COc1ccc([Si](C)(C)[C@@H]2[C@@H](CCn3cc([C@H](O)c4ccccc4)nn3)O[C@]3(C(=O)N(Cc4cccc(N5CCC5=O)c4)c4ccccc43)[C@H]2C)cc1`, the composite z-score in [1] was -0.0168; in experiment [2], -0.185; in [3] it was -0.116; in experiment [4], 0.232; in [5] it was -0.205; in [6], 0.292. In addition, the results for the composite z-score in experiment [7], in [9] and in experiment [10] were 0.729, -0.162 and -0.249, respectively. Also, the z-score in experiment [8] was 0.795 (inactive).
Take `COc1cc2c(cc1O)C(c1cccs1)N(Cc1ccc([N+](=O)[O-])o1)CC2` (stereo not given): the composite z-score in experiment [1] was -0.116; in experiment [2], 1.85; in experiment [3], -0.0265; in experiment [4], 0.724; in [5], 0.881; in experiment [6] it was 1.54. Besides, the composite z-score in experiment [7] was 0.387; in [9] it was 0.583; in experiment [10], -0.0994. Moreover, the z-score in [8] was -1.63 (inactive).
For `CCCCCCc1nc(-c2ccc(-c3ccc(Cl)c(Cl)c3)o2)c(C)c2c1[Si](C(C)C)(C(C)C)OC2`, the composite z-score in experiment [1] is -0.495; in [2] it was -0.866; in [3], -0.144; in experiment [4] it was -0.475; in experiment [5], -0.363; in [6] it was 0.0643. In addition, the composite z-score in experiment [7] was -0.416; in experiment [9] it was -0.0878; in [10], 0.0505. Further, in experiment [8], the z-score is 0.333 (inactive).
`C=CC[C@]1(C(=O)NCc2ccccc2)N=C(c2ccc(OCCCO)cc2)O[C@H]1c1ccccc1CN=[N+]=[N-]`: the composite z-score in [1] was 0.0143; in [2], 0.234; in [3] it was 0.053; in experiment [4] it was 0.505; in experiment [5] it was 1.54; in experiment [6], 1.05. Besides, the results for the composite z-score in [7], in experiment [9] and in [10] were 1.11, 1.02 and 0.0854, respectively. In experiment [8], the z-score was -2.43 (inactive).
For `CC(C)(C)OC(=O)CC[C@]1(C(=O)NCCN2CCOCC2)COC(c2ccc(OCCCO)cc2)=N1`, the composite z-score in experiment [1] was -0.254; in [2] it was 0.883; in experiment [3] it was 0.0569; in experiment [4], 0.691; in experiment [5] it was 0.361; in experiment [6], 1.33. Also, the results for the composite z-score in experiment [7], in experiment [9] and in experiment [10] were 1.41, 0.519 and 0.0623, respectively. Also, the z-score in [8] was -0.783 (inactive).
